In the supplement of paper PMC10681739:

What was measured:
ETS1 [1] = molecular target: T1, ETS1 (UniProt P14921); assay: ETS1 binding intensity (PBM fluorescence), ETS1 alone (arbitrary fluorescence units); higher = stronger binding; conditions: ETS1 concentration 1 nM; RUNX1 concentration 0 nM
T1 sequence: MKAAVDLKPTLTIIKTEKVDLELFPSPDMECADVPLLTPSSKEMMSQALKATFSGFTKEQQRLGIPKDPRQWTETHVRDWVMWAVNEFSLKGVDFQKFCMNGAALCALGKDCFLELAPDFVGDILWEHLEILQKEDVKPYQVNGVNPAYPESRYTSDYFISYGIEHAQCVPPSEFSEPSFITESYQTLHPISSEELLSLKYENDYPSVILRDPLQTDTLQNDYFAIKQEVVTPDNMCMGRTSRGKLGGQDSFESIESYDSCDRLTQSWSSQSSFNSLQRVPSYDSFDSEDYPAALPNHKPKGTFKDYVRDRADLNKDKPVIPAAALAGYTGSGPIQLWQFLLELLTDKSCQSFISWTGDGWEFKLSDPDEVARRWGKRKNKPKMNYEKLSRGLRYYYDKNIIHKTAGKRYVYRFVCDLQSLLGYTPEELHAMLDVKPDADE

RUNX1 [2] = molecular target: RUNX1 (UniProt Q01196); assay: RUNX1 binding intensity (PBM fluorescence), RUNX1 alone (arbitrary fluorescence units); higher = stronger binding; conditions: RUNX1 concentration 2 nM; ETS1 concentration 0 nM
Method: (§1)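 Cooperative gcPBM on 36-bp genomic probes with neighbouring ETS1 and RUNX1 sites. Recombinant human RUNX1 (2 nM) was incubated alone or with ETS1 (25 nM) and detected with anti-RUNX1 antibody plus Alexa488 secondary. Values are medians over 4 replicate spots; the RUNX1+ETS1 data were normalised to the RUNX1-only data. The probes sit in constant array flanks that are not printed.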

ETS1 [3] = molecular target: T1, ETS1; assay: ETS1 binding intensity (PBM fluorescence) in presence of RUNX1, normalised to ETS1-only experiment (arbitrary fluorescence units); higher = stronger binding; conditions: ETS1 concentration 1 nM; RUNX1 concentration 25 nM
RUNX1 [4] = molecular target: RUNX1 (UniProt Q01196); assay: RUNX1 binding intensity (PBM fluorescence) in presence of ETS1, normalised to RUNX1-only experiment (arbitrary fluorescence units); higher = stronger binding; conditions: RUNX1 concentration 2 nM; ETS1 concentration 25 nM
Method: as §1
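For RUNX1 binding intensity (PBM fluorescence) in presence of ETS1, normalised to RUNX1-only experiment in this document: Full-length recombinant human ETS1 or RUNX1 bound to double-stranded 36-bp genomic probes on microarrays, detected by protein-specific primary antibody and Alexa488 secondary, spot fluorescence as median of four replicate spots.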
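For RUNX1 binding intensity (PBM fluorescence), RUNX1 alone in this document: Full-length recombinant human RUNX1 bound to double-stranded 36-bp genomic probes on a high-density microarray, scored as Alexa488 fluorescence per spot via anti-RUNX1 antibody, median of four replicate spots.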

RUNX1, sequence (Q01196 whole entry): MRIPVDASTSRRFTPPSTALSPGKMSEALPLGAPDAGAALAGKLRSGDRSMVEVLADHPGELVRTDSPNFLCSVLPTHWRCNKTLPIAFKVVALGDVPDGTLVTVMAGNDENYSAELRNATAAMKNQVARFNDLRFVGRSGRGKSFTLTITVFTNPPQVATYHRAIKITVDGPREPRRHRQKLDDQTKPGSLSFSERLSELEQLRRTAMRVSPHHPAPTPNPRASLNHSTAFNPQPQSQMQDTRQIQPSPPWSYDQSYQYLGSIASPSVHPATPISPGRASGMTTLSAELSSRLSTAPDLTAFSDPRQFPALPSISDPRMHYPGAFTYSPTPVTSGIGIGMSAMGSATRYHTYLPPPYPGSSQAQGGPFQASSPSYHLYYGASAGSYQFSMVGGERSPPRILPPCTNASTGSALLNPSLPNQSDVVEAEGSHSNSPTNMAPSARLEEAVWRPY

Sequence	ETS1 binding intensity (ETS1 [1])	RUNX1 binding intensity (RUNX1 [2])	ETS1 binding intensity (ETS1 [3])	RUNX1 binding intensity (RUNX1 [4])
CTGTTTCCTGCCTTTGCTGTCTGTGACCGCATCAGT	478	1310	1490	2840
CGCCGGCTCCCGGATGTTGTGGGGATCAGCGCCCGC	3270	771	3760	1260
CTGAGTGAGACAGGATGTGGGCAGACCTCTAACACA	5110	733	11000	3230
ATATATCACCCCTTCCTTGCAAAACCACAAGACCAA	508	6030	1490	8230
ATTAGAGGTAGAGGAAATACCACATGCAAAGGTTTG	793	785	1090	863
CATGTGCTTCCGGCTTGATCTGTGGTTATTCTGGTT	1370	1270	2980	3010
GTAGAGACAGGAAATTATGTTGGTTTTCTTGCAGAA	3530	724	3800	1310
CCCTCATCTTCCTGCTTCAGGCAGCTGTGGTTTACC	420	1070	1550	1660
TAAGTGCAGGAAACGGCTGTGTGGGTGTCAGTGATT	1350	689	1310	906
GTTGGGGTGCGTGTAGGATGTGGTCTGGGATGATTA	599	1050	2610	867
TATGGGGCCGGAAGCCATTCACCACAAACACTGTGT	2430	953	9050	3610
GGGCGGAAGTGCGTCACTATGTCCGACCCGCAGTGC	1630	706	2050	1010
GCCCAGGGAAGCACTTCCTGCGGGGCGCGGTGCAGC	1030	744	1270	1500
GAAAACACAGGAAGCCGTCCGCGCAACCGCGTTGCA	1520	840	2160	1150
TGGCTGCCACTGAGAGGATGTGGTGACAGAGGTGGG	1700	693	4350	886
CTGCGAGCTCAGAACGGAAACCACAGCAACTACCGT	2170	1070	4260	1550
TTGGAAACAGACAGGAAGCCACAGGCAGTAAACATT	3300	753	3670	978
AGCCACATCCTGGACAAAAGCTGTGGTCTAGTAACC	430	911	556	2020
GGACAAAACATCATAGGAAGTGGGTTTTGGGGTGAG	1500	761	2950	914

Sequence	ETS1 binding intensity (ETS1 [1])	RUNX1 binding intensity (RUNX1 [2])	ETS1 binding intensity (ETS1 [3])	RUNX1 binding intensity (RUNX1 [4])
CCGATTTCCCCGGACGTGGTGAGACCGCGCTTCGTC	591	835	855	1280
TGGCGGGAGAACTTCCCCCTGTGCGGTCGCGACGTG	444	738	533	943
GAAGCCAGGAAATGGTGCGTGTGCGGGGCCGGGCGC	982	663	1010	935
AACCAATCGAGCGGAGGAAACCGCGGCGTTAGCGTG	568	864	1020	840
CAGCAGAGGCGCGGATGTGGTTAAACGAGTGCCGTC	775	876	6770	3670
GCAGAGAGATTGGCCGGATGCGGTGGCTCACGCCTT	4850	683	8930	1140
GAAACAATTTCCTGTACCTCTGTGGTAAAAATGATA	1040	945	1650	2610
CTTCTGGCGGAAGCGGCACAAGCCGCAGTACAGCGC	1070	738	2370	1190
GAAGTGAGGTCAGGATGTGGTGGGTGACCCCTGAAA	911	768	1340	1090
AGGCAAACAGGATGTTCCTCTCCCACATGCAGACTT	4200	806	3770	1300
AGGGTGTGGAGGAAGTGGCTTACAACCACTTTGTCT	1270	764	1500	1090
ACAGGAAGAGATATTATATCTCCCTGCGGTTGGTTT	583	904	2430	779
TCCGGAAGTGGCACTGATGGGCGCCTGCGGCGGGGG	2720	758	5500	1030
CTCCTCCCCCACTTCCTATTTTTACCGCAGTTGCAC	752	4960	1340	7610
GAAGCTACTCTGGTTTCCTGTGGTTTTCTGAGCACT	597	1260	1320	2900
CCAACAGTACCCTTCCTCCCTTAACCACAAGACTGA	445	5500	2090	6290
GCAGAGAGGAGGGGATGTGGTTTCACAGCTTGCTCC	422	835	1720	937
CTCCCACATCCGAAGCGGCGCAACCCACAACAGCCT	445	1120	344	1620
